Laboratory results reported in PubChem BioAssay AID624330 (Southern Research Specialized Biocontainment Screening …, 2012).
Screen size: about 340,000 compounds; about 2,100 (0.62%) were called active. These entries were drawn from the full list. Results with a measured potency or affinity are listed apart. A number with no mark means an inactive call.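 The calls were made as follows: active = first-screen hits whose inhibition reached a set limit at any dose in the follow-up dose series; inconclusive = inhibition above the set first-screen limit but never retested; inactive = the rest.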

What follows are compounds tested against Rac GTPase-activating protein 1 (Homo sapiens) (UniProt Q9H0H5) (assay: MgcRacGAP GTPase-activating activity inhibitors, confirmation, biochemical, ADP Hunter fluorescence, primary and confirmatory (AID 624330;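 also: fluorescence reports GDP produced by GAP-driven GTP hydrolysis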)). Conditions: MgcRacGAP-stimulated Rac1 GTP hydrolysis, at 30 µM, active compounds read high, GST-tagged Rac1 F28L mutant substrate.
Rac GTPase-activating protein 1 (Homo sapiens), sequence (Q9H0H5 whole entry, looked up): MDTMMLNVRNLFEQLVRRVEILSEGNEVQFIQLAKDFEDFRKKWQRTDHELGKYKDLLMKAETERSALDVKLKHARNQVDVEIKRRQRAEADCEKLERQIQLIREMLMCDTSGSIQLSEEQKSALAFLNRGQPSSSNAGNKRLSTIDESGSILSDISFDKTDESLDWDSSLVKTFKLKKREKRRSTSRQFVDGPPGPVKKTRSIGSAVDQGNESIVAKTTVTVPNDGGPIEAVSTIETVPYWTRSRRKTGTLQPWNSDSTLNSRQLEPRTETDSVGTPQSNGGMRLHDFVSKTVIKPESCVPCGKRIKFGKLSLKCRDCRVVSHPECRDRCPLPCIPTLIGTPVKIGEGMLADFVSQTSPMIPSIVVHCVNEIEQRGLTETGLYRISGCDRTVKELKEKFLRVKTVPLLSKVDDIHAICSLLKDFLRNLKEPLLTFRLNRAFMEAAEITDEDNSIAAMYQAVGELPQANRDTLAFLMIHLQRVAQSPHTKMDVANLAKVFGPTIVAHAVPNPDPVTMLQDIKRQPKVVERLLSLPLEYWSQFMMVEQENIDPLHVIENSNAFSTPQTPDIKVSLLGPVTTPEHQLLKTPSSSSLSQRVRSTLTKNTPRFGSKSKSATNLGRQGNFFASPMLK

With `CN(C(=O)c1ccc(NC(=O)Cc2cccc(NC(=O)C3CCCN(C(=O)C4CCCC4)C3)c2)cc1)C1CCCC1` (stereo not drawn) as the compound, how does the inhibition read?
Its inhibition is 8.78%.

Which inhibition does the source give for `COc1ccc(NC2CCCN(C(=O)c3cccnc3)C2)cc1` (stereo not drawn) here?
The inhibition was 26.2%.

With `Cc1ccc(C(=O)N2CCCC(Nc3ccc(C(C)C)cc3)C2)cn1` (stereo not drawn) as the compound, how does the inhibition read?
Its inhibition is 7.62%.

For `COc1cc(OC)cc(C(=O)NCC2CCCN(C(=O)c3csc(C(C)C)n3)C2)c1` (stereo not drawn), which inhibition is on record?
Its inhibition is 8.24%.

How did the inhibition turn out when `CC(=O)c1ccc(C(=O)N2CCCC(Nc3ccc(C(C)C)cc3)C2)s1` (stereo not drawn) was run?
Its inhibition is -45.7%.

For `COc1ccc(C(=O)N2CCCC(Nc3ccc(C(C)C)cc3)C2)c(OC)n1` (stereo not drawn), which inhibition is on record?
Its inhibition is 2.96%.

Which inhibition does the source give for `CC(=O)c1ccc(C(=O)N2CCCC(Nc3ccccc3)C2)s1` (stereo not drawn) here?
Its inhibition is 7.53%.

For `CC(=O)c1ccc(OCC(=O)N2CCCC(Nc3ccc(C)c(C)c3)C2)cc1` (stereo not drawn), which inhibition is on record?
Its inhibition is 14.3%.

With `COc1ccc(OCC(=O)N2CCCC(Nc3ccc(C)c(C)c3)C2)cc1` (stereo not drawn) as the compound, how does the inhibition read?
The inhibition was 14.3%.

`CC(C)(C)c1ccc(C(=O)NCCCN2CCN(CCCNC(=O)c3ccc(C(C)(C)C)cc3)CC2)cc1` was tested. Which inhibition did it give?
The inhibition was 0.51%.

How did the inhibition turn out when `COC(=O)C1=C(O)C(C(=O)OC)C(c2ccc(C)cc2)C(C#N)(C#N)C1c1ccc(C)cc1` (stereo not drawn) was run?
Its inhibition is 6.45%.

With `COc1ccc(/C=C/C(=O)Nc2cc(C(F)(F)F)ccc2Cl)cc1` as the compound, how does the inhibition read?
Its inhibition is 0.39%.

`CCOC(=O)C1=C(C)NC(C)=C(C(=O)OCC)C1c1cccc([N+](=O)[O-])c1` was tested. Which inhibition did it give?
The inhibition was 10.8%.

For `O=C(c1cccc(N2CCCC2=O)c1)N1CCN(c2ccccc2)CC1`, which inhibition is on record?
The inhibition was 10.3%.

`COCCN(C(=O)Cc1coc2cc(C)c(C)cc12)c1c(N)n(Cc2ccccc2)c(=O)[nH]c1=O` was tested. Which inhibition did it give?
Its inhibition is 0.31%.

With `CCCC(C(=O)N(C)CC(=O)Nc1ccc(N2CCOCC2)cc1)c1ccccc1` (stereo not drawn) as the compound, how does the inhibition read?
Its inhibition is 7.2%.

With `CCNC(=S)N(Cc1cc2c(C)ccc(C)c2[nH]c1=O)C1CCCC1` as the compound, how does the inhibition read?
Its inhibition is 3.17%.

Which inhibition does the source give for `COc1ccc(NC2CCCN(C(=O)CSc3ccncc3)C2)cc1` (stereo not drawn) here?
The inhibition was 31.3%.

`COc1ccc(NC2CCCN(C(=O)C3(C)CCCCC3)C2)cc1OC` (stereo not drawn) was tested. Which inhibition did it give?
The inhibition was -45.5%.

How did the inhibition turn out when `COc1ccc(C(=O)N2CCCC(Nc3ccc(C)c(C)c3)C2)cc1` (stereo not drawn) was run?
The inhibition was 16.9%.

How did the inhibition turn out when `COc1ccc(NC2CCCN(C(=O)c3ccc4[nH]c(C)c(C)c4c3)C2)cc1OC` (stereo not drawn) was run?
Its inhibition is 12.8%.

With `CSc1nc(C(=O)N2CCCC(Nc3ccc(C)c(C)c3)C2)cs1` (stereo not drawn) as the compound, how does the inhibition read?
The inhibition was 13.4%.

`Cc1nc(C(=O)N2CCCC(Nc3ccc(C)c(C)c3)C2)cs1` (stereo not drawn) was tested. Which inhibition did it give?
The inhibition was 13.6%.

For `Cc1cc(C(=O)N2CCCC(Nc3ccccc3)C2)c2ccc(F)cc2n1` (stereo not drawn), which inhibition is on record?
The inhibition was 12.7%.

Which inhibition does the source give for `COc1ccc(C(=O)N2CCCC(Nc3ccc(F)cc3)C2)c(OC)c1` (stereo not drawn) here?
Its inhibition is 5.24%.

`CC(CC(=O)Nc1ccc(S(=O)(=O)N2CCOCC2)cc1)c1ccccc1` (stereo not drawn) was tested. Which inhibition did it give?
The inhibition was 3.54%.

With `Cc1cc(Cl)ccc1NC(=S)N1CCN(C(=O)c2ccco2)CC1` as the compound, how does the inhibition read?
Its inhibition is 5.96%.

How did the inhibition turn out when `Cc1ccc(S(=O)(=O)NN=Cc2c(O)ccc3ccccc23)cc1` was run?
Its inhibition is 11.4%.

With `O=C(NCCc1ccccc1)C1CCC(CNS(=O)(=O)c2ccc(F)cc2)CC1` (stereo not drawn) as the compound, how does the inhibition read?
The inhibition was 6.44%.

Which inhibition does the source give for `O=C(CSc1nnc(CNC(=O)c2ccco2)o1)Nc1ccc(F)cc1` here?
Its inhibition is -2.84%.

With `Cc1ccc(N/C(CSC(N)=O)=N/S(=O)(=O)c2ccccc2)cc1` as the compound, how does the inhibition read?
The inhibition was 4.14%.

`Cc1cc(C=O)c(C)n1-c1cc(C(F)(F)F)ccc1N1CCOCC1` was tested. Which inhibition did it give?
The inhibition was 5.1%.

`CCn1nc(CC(C)C)cc1C(=O)N1CCCC(Nc2ccc(F)cc2)C1` (stereo not drawn) was tested. Which inhibition did it give?
The inhibition was 1.25%.

Which inhibition does the source give for `CCn1nc(C)cc1C(=O)N1CCCC(Nc2ccc(C(C)C)cc2)C1` (stereo not drawn) here?
Its inhibition is 9.28%.

With `CCN(CC)c1ccc(S(=O)(=O)N2CCOCC2)cc1NC(=O)C1CC1` as the compound, how does the inhibition read?
Its inhibition is 6.61%.

How did the inhibition turn out when `Cc1ncc(S(=O)(=O)C(C)(C)C)c(N)n1` was run?
The inhibition was 4.93%.

With `O=C(COC(=O)/C=C/c1cccs1)NC(=O)Cc1ccccc1` as the compound, how does the inhibition read?
The inhibition was 9.86%.

With `Nc1ccccc1SCc1ccccc1` as the compound, how does the inhibition read?
The inhibition was 3.68%.

With `Nc1ccccc1SC/C=C/CSc1ccccc1N` as the compound, how does the inhibition read?
Its inhibition is 17.8%.

For `CC1(C)CC(=O)C2=C(C1)NC(=O)NC2c1ccc(Cl)cc1` (stereo not drawn), which inhibition is on record?
Its inhibition is 9.51%.

For `COc1ccc(NC(=O)C2CC(c3ccc(Cl)cc3)=NO2)cc1OC` (stereo not drawn), which inhibition is on record?
Its inhibition is -3.14%.

With `COC(=O)C1CCN(C(=O)Cn2nnc(-c3ccccc3)n2)CC1` as the compound, how does the inhibition read?
The inhibition was 5.24%.

For `CC(C)/C=C1\CC/C(=C\c2ccc(N(C)C)cc2)C1=O`, which inhibition is on record?
The inhibition was 6.52%.

With `CN(C)c1ccc(/C=C2\CCC/C(=C\c3ccccc3)C2=O)cc1` as the compound, how does the inhibition read?
Its inhibition is 10.2%.

With `Cc1ccc(S(=O)(=O)N2CCCCC2)cc1NC(=O)CSc1nnc(C2CC2)n1N` as the compound, how does the inhibition read?
The inhibition was 4.18%.

`Cc1cc(C(=O)NCC(=O)OCC(=O)NCCc2ccccc2)ccc1[N+](=O)[O-]` was tested. Which inhibition did it give?
Its inhibition is -1.11%.

With `COc1ccc(F)cc1C(=O)C1CCCN(Cc2ccc3c(c2)OCCO3)C1` (stereo not drawn) as the compound, how does the inhibition read?
Its inhibition is 4.09%.

`CC(C)NC(=O)C1CCN(Cc2cccc(OCc3ccccc3)c2)CC1` was tested. Which inhibition did it give?
Its inhibition is 6.52%.
